Reference: PubChem BioAssay (NCATS)
Several values for one entry are separate records, joined by “and”; a condition that tells them apart may be missing. Equal values may be shown once. Inconclusive results are not listed. Unmarked numbers belong to inactive results. Activity calls are given as the source filed them. The call rests on the fitted dose curve; in most records, active means well fitted curve in the direction sought with a large enough effect; inconclusive means small, poorly fitted or top-dose-only effect, or another doubt; inactive means no such curve, though single readings can be large; an effect the other way counts as inactive or inconclusive.

Legend:
[1] = Viability qHTS for spleen associated tyrosine kinase inhibitor (SYKi) drug resistant MV4-11 cells (AID 1963824); further: nearly all actives have a fitted effect of over 35% in size
Summary of the method: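 SYK-inhibitor-resistant MV4-11 AML cells were seeded at 500 per well onto compound and cultured 72 hours (37 °C, 5% CO2). CellTiter-Glo was then added, and after 10 min at room temperature, luminescence gave viability.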

[2] = Cellular viability qHTS for adrenocortical cancer (ACC) cell line SW-13 (AID 1963989); settings: SW-13 ACC cells viability, CellTiter-Glo, 48 h; activity (max response): hits give low values; further: nearly all actives have a fitted effect of over 65% in size;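 on activity (max response): cells grown in serum-free medium with ITS supplement; on the % scale 0 is the no-effect control and ±100 the full control effect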
Summary of the method: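 Here, serum-free SW-13 cultures were dosed up to 46 uM. Following 48 h, ATP-dependent luminescence (CellTiter-Glo) reported viable cells, and logistic modeling produced IC50 values.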

[3] = Cellular viability qHTS for adrenocortical cancer (ACC) cell line NCI-H295R (AID 1963990); further: nearly all actives have a fitted effect of over 60% in size
Summary of the method: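 Viability of NCI-H295R after 48 h of treatment (final up to 46 uM) measured through cellular ATP luminescence.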
Potency means the concentration at half of the fitted maximal effect.

| Structure (SMILES) | Potency [1] | activity (max response) [2] | Potency [2] | Potency [3] |
| --- | --- | --- | --- | --- |
| CC(C)=CCC/C(C)=C/CC/C(C)=C/C(=O)OCC(=O)[C@@]1(O)CC[C@H]2[C@@H]3CCC4=CC(=O)C=C[C@]4(C)[C@H]3[C@@H](O)C[C@@]21C | 9.44 µM (active) | 9.99% |  |  |
| CCCCN(CCCC)CCCOC(=O)c1ccc(N)cc1 | inactive | -3.65% |  |  |
| O=S(=O)(O)c1ccc2nc(-c3ccccc3)[nH]c2c1 | inactive | -14% |  |  |
| C[C@@H](O)[C@H](N)C(=O)O | inactive | 12.2% |  |  |
| CCOCc1nc2c(N)nc3ccccc3c2n1CC(C)(C)O | 18.6 µM (active) | -23.1% |  |  |
| c1ccc2sc(SN3CCOCC3)nc2c1 | inactive | 3.28% |  |  |
| CC1(C)CC[C@]2(C(=O)O)CC[C@]3(C)C(=CC[C@@H]4[C@@]5(C)C[C@@H](O)[C@H](O)C(C)(C)[C@@H]5CC[C@]43C)[C@@H]2C1 | 18.6 µM (active) | -1.16% |  |  |
| CC(C)(C)CC(C)(C)c1ccc(OCCOCC[N+](C)(C)Cc2ccccc2)cc1 | 2.37 µM (active) and 1.46 µM (active) |  | 5.17 µM (active) |  |
| COc1ccc(N(C)c2nc(C)nc3ccccc23)cc1 | 0.0042 µM (active) |  | 0.0112 µM (active) |  |
| CN[C@@H]1[C@H](O[C@H]2[C@H](O[C@@H]3[C@@H](O)[C@H](O)[C@@H](N=C(N)N)[C@H](O)[C@H]3N=C(N)N)O[C@@H](C)[C@]2(O)C=O)O[C@@H](CO)[C@H](O)[C@H]1O | inactive | 6.19% |  |  |
| CN(CC(=O)N(Cc1ccc(C2CCCCC2)cc1)c1ccc(C(=O)O)c(O)c1)S(=O)(=O)c1c(F)c(F)c(F)c(F)c1F | 2.63 µM (active) | -5.17% |  |  |
| CCCCCCCCCCCCCC[N+](C)(C)C | 1.33 µM (active) |  | 4.61 µM (active) |  |
| Nc1ccc(O)c(C(=O)O)c1 | inactive | 6.74% |  |  |
| CCOC(=O)[C@H]1O[C@@H]1C(=O)N[C@@H](CC(C)C)C(=O)NCCC(C)C | 5.9 µM (active) | -2.38% |  |  |
| Cc1ccc(NC(=O)c2ccc3c(c2)OCCO3)cc1NC(=O)c1ccc2nc(OCCN3CCCC3)ccc2c1 | 0.0229 µM (active) |  | 0.802 µM (active) |  |
| COc1cc(O)cc(O)c1 | inactive | -2.38% |  | inactive |
| C#C[C@]1(O)CC[C@H]2[C@@H]3CCc4cc(OC)ccc4[C@H]3CC[C@@]21C | 13.3 µM (active) | 5.57% and 4.24% |  | inactive |
| Cc1cc(OI)c(C(C)C)cc1-c1cc(C(C)C)c(OI)cc1C | inactive | 11.4% |  | inactive |
| Cc1ccccc1-n1nc(-c2c(-c3ccc(F)cc3)nn3c2NC[C@@H](CO)C3)ccc1=O | 2.91 µM (active) | 12.4% |  | inactive |
| O=C(c1ccc(NS(=O)(=O)c2cccc3cccnc23)cc1)N1CCN(CC2CC2)CC1 | inactive | -19.6% |  | inactive |

| Structure (SMILES) | Potency [1] | activity (max response) [2] | Potency [2] | Potency [3] |
| --- | --- | --- | --- | --- |
| Nc1nc(Nc2ccc3c(c2)CC[C@@H](N2CCCC2)CC3)nn1-c1cc2c(nn1)-c1ccccc1CCC2 | 0.417 µM (active) |  | 14.1 µM (active) | 10 µM (active) |
| C[C@]12CCC(=O)C=C1CC[C@H]1[C@@H]3CC[C@](O)(C(=O)CO)[C@@]3(C)C[C@H](O)[C@@]12F | inactive | 6.22% |  | inactive |
| CO[C@H]1/C=C/O[C@@]2(C)Oc3c(C)c(O)c4c(O)c(c5c(c4c3C2=O)=NC2(CCN(CC(C)C)CC2)N=5)NC(=O)/C(C)=C/C=C/[C@H](C)[C@H](O)[C@@H](C)[C@@H](O)[C@@H](C)[C@H](OC(C)=O)[C@@H]1C | 18.6 µM (active) | -11.1% |  | inactive |
| CCCC1(CCC)CCC2(CCN(CCCN(CC)CC)C2)CC1 | 2.31 µM (active) |  | 3.55 µM (active) | 6.31 µM (active) |
| O=C(O)CNC(=O)CNC(=O)CNC(=O)CSC(=O)c1ccccc1 | inactive | -23.1% |  | inactive |
| CN1CC[C@H](c2c(O)cc(O)c3c(=O)cc(-c4ccccc4Cl)oc23)[C@H](O)C1 | 0.299 µM (active) |  | 0.184 µM (active) | 0.103 µM (active) |
| CCOC(=O)N[C@@H]1CC[C@@H]2[C@@H](C1)C[C@H]1C(=O)O[C@H](C)[C@H]1[C@H]2/C=C/c1ccc(-c2cccc(F)c2)cn1 | 13.2 µM (active) | -18% |  | inactive |
| Cc1cc(-n2c(=O)ccc3cnc4[nH]ccc4c32)ccc1F | 18.6 µM (active) | -19.3% |  | inactive |
| c1cnc(N2CCN(Cc3ccc4c(c3)OCO4)CC2)nc1 | inactive | 6.56% |  | inactive |
| Cc1cc(C)nc(NS(=O)(=O)c2ccc(N)cc2)n1 | inactive | 6.1% |  | inactive |
| CN(C)CCC[C@@]1(c2ccc(F)cc2)OCc2cc(C#N)ccc21 | 8.41 µM (active) | -9.39% |  | inactive |
| CS(=O)(=O)Nc1ccc([N+](=O)[O-])cc1Oc1ccccc1 | 14.8 µM (active) | 9.34% and -1.91% |  | inactive |
| COC(=O)C1=C(C)NC(c2ncc(F)cc2F)=N[C@@H]1c1ccc(F)cc1Cl | 20.9 µM (active) | -20.4% |  | inactive |
| C/C(=C\c1csc(C)n1)[C@@H]1C[C@@H]2O[C@]2(C)CCC[C@H](C)[C@H](O)[C@@H](C)C(=O)C(C)(C)[C@@H](O)CC(=O)N1 | 0.0132 µM (active) |  | 3.16 µM (active) | 8.91 µM (active) |
| CN1CC[C@@H](NC(=O)Nc2ccc(C#N)cc2)C[C@@H]1c1nc2ccccc2[nH]1 | 18.6 µM (active) | -1.78% |  | inactive |
| C/C=C/c1ccc(OC)cc1 | inactive | 7.49% |  | inactive |
| O=C(CS(=O)Cc1ccco1)NC/C=C\COc1cc(CN2CCCCC2)ccn1 (stereo not given) | inactive | 2.9% |  | inactive |
| Cc1ccc(O)cc1 | inactive | 11.5% |  | inactive |
| CC(CSC(=O)c1ccccc1)C(=O)N1C[C@@H](Sc2ccccc2)C[C@H]1C(=O)O (stereo not given in full) | inactive | -2.01% |  | inactive |
| CC1(C)O[C@@H]2C[C@H]3[C@@H]4C[C@H](F)C5=CC(=O)C=C[C@]5(C)[C@H]4[C@@H](O)C[C@]3(C)[C@]2(C(=O)CO)O1 | 18.6 µM (active) | -3.16% and 0.473% |  | inactive |

| Structure (SMILES) | Potency [1] | activity (max response) [2] | Potency [2] | Potency [3] |
| --- | --- | --- | --- | --- |
| COc1ccc(C(=O)c2ccccc2O)c(O)c1 | 9.44 µM (active) | 11.3% |  | inactive |
| CS(=O)(=O)c1ccc(-c2nnc(/C=C/c3nnc(-c4ccc(C#N)cc4)o3)n2-c2ccccc2Cl)nc1 | 14.8 µM (active) | -6.81% |  | inactive |
| COc1cc([C@H]2Oc3cc([C@H]4Oc5cc(O)cc(O)c5C(=O)[C@@H]4O)ccc3O[C@@H]2CO)ccc1O | 18.6 µM (active) | 11.7% and -16.7% |  | inactive |
| COc1ccc(S(=O)(=O)Nc2cc(-c3csc(C#N)c3)ccc2C)cc1 | 0.0934 µM (active) |  | 0.0631 µM (active) | 0.0794 µM (active) |
| Cc1ccc(-c2nn(C(C)(C)CNC(=O)c3ccncc3)c3ncnc(N)c23)cc1 | 6.61 µM (active) |  | 8.91 µM (active) | 8.91 µM (active) |
| O=C(Nc1ccc(C(=O)O)c(O)c1)c1ccccc1 | inactive | 1.55% |  | inactive |
| NS(=O)(=O)c1ccc(Cc2c(-c3cccc(-c4ccccc4)c3)nn(-c3nc(C(=O)O)cs3)c2CC2CC2)cc1 | 10.5 µM (active) |  | 31.6 µM (active) | 28.2 µM (active) |
| CC(=O)O[C@]1(C(C)=O)CC[C@H]2[C@@H]3C=C(Cl)C4=CC(=O)[C@@H]5C[C@@H]5[C@]4(C)[C@H]3CC[C@@]21C | 14.6 µM (active) | -7.85% and -11.2% |  | inactive |
| CCC(C(=O)OCCN(CC)CC)c1ccccc1 (stereo not given) | inactive | 4.88% |  | inactive |
| C[C@H](CN(C)C)Oc1nc(Nc2cc3cccc(Cl)c3cn2)cnc1C#N | 411 nM (active) and 934 nM (active) | -6.08% |  | 2.24 µM (active) |
| c1cc(Nc2cc(C3CC3)[nH]n2)nc(Nc2ccc3nc[nH]c3c2)n1 | 0.0184 µM (active) |  | 0.224 µM (active) | 8.91 µM (active) |
| CC(C)C[C@@H](N)C(=O)O | inactive | 8.35% |  | inactive |
| CCCCOc1nc(N)c2c(n1)N(Cc1cccc(CN3CCCC3)c1)CC(=O)N2 | 23.5 µM (active) | -4.22% |  | inactive |
| Cc1cc(/C=c2/sc3nc4ccccc4n3c2=O)c(C)n1-c1ccccc1 | 10.5 µM (active) | -15.5% |  | inactive |
| CC(=O)CC(c1ccc([N+](=O)[O-])cc1)c1c(O)c2ccccc2oc1=O (stereo not given) | inactive | -8% |  | inactive |
| CC(=O)O/N=C1/C(c2c(O)[nH]c3cc(Br)ccc23)=Nc2ccccc21 | 0.209 µM (active) |  | 25.1 µM (active) | 15.8 µM (active) |
| Nc1ccc(C(=O)N2CC3CC(CN(Cc4ccccc4)C3)C2)cc1 | inactive | 7.04% |  | inactive |
| C=C[C@H]1CN2CCC1C[C@@H]2C(O)c1ccnc2ccc(OC)cc12 (stereo not given in full) | 14.8 µM (active) | 3.34% |  | inactive |
| Clc1ccccc1CN1CCc2sccc2C1 | 18.8 µM (active) | 1.55% |  | inactive |
| COc1ccc([C@@H]2CC(=O)c3c(O)cc(O[C@@H]4O[C@H](CO[C@@H]5O[C@@H](C)[C@H](O)[C@@H](O)[C@H]5O)[C@@H](O)[C@H](O)[C@H]4O)cc3O2)cc1O | 8.33 µM (active) | 3.7% |  | inactive |
